The list is not random: actives were taken first. Their share in the collection is about 21%.
Shiga toxin inh = A qHTS for Small Molecule Inhibitors of Shiga Toxin; inhibition, % at 38.7 µM; Vero cells, Shiga toxin protein synthesis inhibition reporter; AID 2315, 2010; hit rate 9.2% among 290,000; in the data active = inhibition mostly above about 28%, no sharp cut-off; inactive = mostly below about 43%
CHX counter = Cycloheximide Counterscreen for Small Molecule Inhibitors of Shiga Toxin | cell reporter, cycloheximide protein synthesis inhibition counterscreen | max response, % | AID 2314, 2010 | hit rate 12% among 300,000; in the data active = max response mostly above about 13%, no sharp cut-off; inactive = mostly below about 14%; also: read at 38.3 µM for the half of the compounds with a filed dose
Pf growth 96h = Primary qHTS for delayed death inhibitors of the malarial parasite plastid, 96 hour incubation; P. falciparum luciferase reporter growth, 96 h; Potency, µM (top dose mostly 28.7 µM), usual class: inhibitors; AID 504834, 2011; hit rate 6.9% among 320,000
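Plates of compound plus infected erythrocytes (2% hematocrit, 0.05% parasitemia final) incubate 96 hours, 37 C, 5% CO2. Detection reagent added; reduced luminescence from the parasites' luciferase reporter flags inhibition.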
Pf growth 48h = Primary qHTS for delayed death inhibitors of the malarial parasite plastid, 48 hour incubation | P. falciparum luciferase growth in erythrocytes, 48 h | hit rate 5.9% among 310,000 | Potency, µM (highest dose often 28.7 µM), hits mostly inhibitors
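Firefly luciferase activity from engineered P. falciparum reports growth; inhibitors lower the luminescent signal. Cultures contained 2% hematocrit erythrocytes at 0.1% final parasitemia.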
NS1 inh = qHTS Assay for Inhibitors of Influenza NS1 Protein Function; Potency, µM (top dose mostly 46.1 µM); hit rate 0.4% among 270,000; calls by dose curve; also: actives are rising curves; nearly all actives have a fitted effect of over 50% in size
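In this qHTS, NS1 from influenza A is expressed in budding yeast, where it slows growth. Cells are switched from glucose to 2% galactose medium (pH 6.0, -URA), treated with compound, and growth recovery is read at OD600.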
Large screens that a line does not name were inactive. Unless noted, calls follow the shape of the dose curve; as a rule, active = well fitted inhibition curve with a large enough effect; inconclusive = small, poorly fitted or top-dose-only effect, or another doubt; inactive = no such curve, though single readings can be large or run the other way.

Cc1c(NC(=O)C(C)Sc2n[nH]c(N)n2)c(=O)n(-c2ccccc2)n1C (configuration not stated)	none (no result: Pf growth 48h)
CCOC(=O)N1N=C(c2ccc(OC)cc2)CC1(O)C(F)(F)F (configuration not stated)	Shiga toxin inh 49, CHX counter 42
Cc1c(C)c2c(OCC(=O)NC3CC3)cc3c(c2oc1=O)CCC(C)(C)O3	Pf growth 96h 12µM, Pf growth 48h inconclusive
Cc1cc(C(=O)N/N=C/c2cc(Cl)cc([N+](=O)[O-])c2O)n[nH]1	none
CCOC(=O)N1CCN(c2cc(=O)n(Cc3ccc(F)cc3)c(=O)[nH]2)CC1	none (no result: Pf growth 96h)
COC(=O)c1ccc(C)c(NC(=O)COC(=O)C2CC3CCCC(C2)C3=O)c1 (configuration not stated)	none (no result: Shiga toxin inh, CHX counter, NS1 inh)
Cc1ccccc1C(=O)NC(=S)Nc1ncccn1	CHX counter 18.4, Pf growth 96h inconclusive
COCCNC(=O)Cn1nc(-c2ccccc2F)ccc1=O	Pf growth 96h 3.7µM
Nc1nc(C23CC4CCC(CC(C4)C2)C3)cs1	Pf growth 48h inconclusive
Cc1ccc2nc(SCC(=O)NC(=O)NCc3ccco3)[nH]c2c1	CHX counter 13, Pf growth 48h inconclusive (no result: Pf growth 96h)
COC(=O)/C=C1/S/C(=N/N=C/c2ccc(N(C)C)cc2)NC1=O	none
CCOC(=O)C1CCN(C(=O)c2sccc2Cl)CC1	none
COc1ccc(C2Nc3ccccc3C(=O)N2O)cc1OC (configuration not stated)	CHX counter 20.3
FC(F)(F)c1cc(-c2ccco2)nc(NCc2ccccc2)n1	Pf growth 96h inconclusive, Pf growth 48h inconclusive
COc1cc(CNCCCN2CCOCC2)ccc1OCC(=O)Nc1cccc(C(F)(F)F)c1	Pf growth 96h inconclusive, Pf growth 48h 1.9µM
Cc1ccccc1-c1noc(-c2ccccc2C(=O)NCC2CCCO2)n1 (configuration not stated)	none
CCOC(=O)c1ccc(Cn2c(-c3ccccc3)nnc2-c2ccccc2)o1	Pf growth 48h inconclusive
O=S(=O)(Nc1ccc(-c2cn3ccsc3n2)cc1)c1ccc2c(c1)OCCO2	Shiga toxin inh 68.9
CN(C(=O)c1cccc(N2C(=O)C3CC=CCC3C2=O)c1)C1CCCCC1 (configuration not stated)	Pf growth 96h 10µM, Pf growth 48h inconclusive
O=C1CC(/C=C/c2cccnc2)=Nc2ccccc2N1	CHX counter 17, Pf growth 96h inconclusive, Pf growth 48h inconclusive
Cn1c(=NC(=O)C2=NNC(=O)CC2)sc2ccccc21	Shiga toxin inh 45, CHX counter 28 (no result: NS1 inh)
O=C(N/N=C\c1cc(Br)ccc1O)c1ccc(S(=O)(=O)N2CCCCC2)cc1	Pf growth 48h 5.2µM
O=C(NCc1ccc(F)cc1)c1cc2c(s1)CS(=O)(=O)C2	Pf growth 96h 6.6µM
C/C(CC(=O)Nc1cc(C)ccn1)=N\NC(=O)COc1cccc(C)c1	CHX counter 31.0, Pf growth 96h inconclusive
Cc1c(N=Nc2c(O)[nH]c(=S)[nH]c2=O)c(=O)n(-c2ccccc2)n1C	Pf growth 96h inconclusive
O=C1Nc2ccc(Br)cc2C12NNc1ccccc1O2 (configuration not stated)	none
CCc1ccc(NC(=O)COc2ccc3c(c2)OCO3)cc1	Shiga toxin inh 41.8, CHX counter 31.4
CCOc1cc(CNn2cn[nH]c2=S)cc(Cl)c1OCc1ccccc1F	Pf growth 96h inconclusive
CCn1c(SCC(=O)Nc2ccc(C(C)=O)cc2)nc2nc3c(cc2c1=O)COC(C)(C)C3	Shiga toxin inh 122, CHX counter 32
COc1c(C)cc(NC(=O)c2ccc3c(c2)NC(=O)CO3)cc1C	Pf growth 96h inconclusive, Pf growth 48h inconclusive (no result: NS1 inh)
Cc1nc(NC(=O)c2ccccc2)sc1C1(C)CC(c2c(Cl)cccc2Cl)=NO1 (configuration not stated)	Pf growth 96h inconclusive, Pf growth 48h 13µM
O=C(COC(=O)/C=C/C(=O)N1CCN(c2ccccc2)CC1)NC(c1ccccc1)c1ccccc1	none
Cc1ccc(NC(=O)/C=C\C(=O)NCC(=O)O)cc1C	none
COc1ccc(CNC(=O)Nc2ccc(OC)cc2)cc1	none (no result: Pf growth 96h)
COC(=O)c1ccc(COC(=O)c2ccccc2OC)cc1	Shiga toxin inh 97, CHX counter 67
C=CCN1C=CC(=C/C=C(/C#N)C(=O)OCC)C=C1	CHX counter 34.1
CCOC(=O)N/N=C/c1c[nH]c2ccccc12	none (no result: NS1 inh)
COc1ccc(N2C(=O)NC(NS(=O)(=O)c3ccccc3)(C(F)(F)F)C2=O)cc1 (configuration not stated)	none
COc1ccc(NC(=O)CNS(=O)(=O)c2cccc3nonc23)c(OC)c1	none
O=C(NCc1ccccn1)Nc1cccc(Cl)c1Cl	CHX counter 59
Cc1cc(F)ccc1S(=O)(=O)N1CCCOC1CNC(=O)C(=O)NCc1ccccn1 (configuration not stated)	none
CCN(c1ccccc1)S(=O)(=O)c1ccc(Cl)c(NC(=O)CSc2nncn2C)c1	Pf growth 96h 8.3µM, Pf growth 48h inconclusive
CCC(Sc1nc2ccsc2c(=O)n1-c1ccc(Cl)c(C)c1)C(=O)NCc1ccco1 (configuration not stated)	Shiga toxin inh 44, CHX counter 25, Pf growth 96h 12µM, Pf growth 48h 13µM
Cc1ccc2c(c1)c1c(n2CC(O)Cn2c(C)nc3ccccc32)C(=O)CCC1 (configuration not stated)	Pf growth 48h 15µM
Nc1ccc[n+](CC(=O)c2ccccc2)c1	none (no result: Shiga toxin inh)
FC(F)(F)c1cnc2c(-c3ccccc3)n[nH]c2c1	Shiga toxin inh 83.0, CHX counter 29.0
Cc1nn(-c2ccccc2)c(C)c1/C=N/NC(=O)c1cccs1	CHX counter 14.5, Pf growth 96h inconclusive, Pf growth 48h inconclusive
COc1ccc(C(c2nnnn2Cc2ccccc2)N2CCN(c3nc4ccccc4s3)CC2)cc1 (configuration not stated)	Pf growth 48h 5.2µM (no result: Pf growth 96h)
Cc1ccccc1-n1ncc2c(SCC(=O)N3c4ccccc4CC3C)ncnc21 (configuration not stated)	Pf growth 96h inconclusive, Pf growth 48h inconclusive
COc1ccc(C[C@H]2CN3C(=NC[C@@H]3Cc3ccccc3)N2CCNC(=O)CCC2CCCCC2)cc1	Pf growth 96h 2.9µM, Pf growth 48h 3.7µM
CC(C)(C)c1ccc(C(CC(=O)O)NC(=O)c2ccccc2F)cc1 (configuration not stated)	none (no result: NS1 inh)
CCCNC(=O)c1ccc(N2CCC3(CC2)CC(c2ccccc2)=NO3)c(NC(=O)c2ccco2)c1	Pf growth 96h 1.17µM, Pf growth 48h inconclusive
Cc1nc(C(N)=O)c(N)n1CCc1ccccc1	none
CSc1nc(-c2ccc(Cl)cc2)nn1C(=O)c1ccco1	Shiga toxin inh 64.9, CHX counter 61.8 (no result: Pf growth 48h)
c1ccc2c(c1)NC1(CCCC1)n1c-2nc2ccccc21	Shiga toxin inh 91.9, CHX counter 26.9
CC(O)C(=O)O (configuration not stated)	none (no result: Shiga toxin inh, CHX counter, NS1 inh)
COc1ccc(OC)c(C(=O)c2ccc(C(=O)Nc3ccc4ccccc4c3)cc2)c1	Shiga toxin inh active, CHX counter 50, Pf growth 96h inconclusive, Pf growth 48h inconclusive
O=C(Nc1ccc(Cl)c(S(=O)(=O)N2CCOCC2)c1)c1ccccn1	none
CCN(CC(=O)Nc1ccccc1OC)C(=O)CSCC(=O)Nc1ccc(OC)cc1	none (no result: Shiga toxin inh, CHX counter, NS1 inh)
O=C(NC1CCCCC1)c1ccc(CS(=O)(=O)Cc2ccccc2F)o1	Shiga toxin inh 68, CHX counter 20, Pf growth 96h inconclusive, NS1 inh inconclusive
